From PubChem BioAssay (NCI)
Compounds without any hit were thinned out: in the full panel of roughly 79,000, 15% have a hit. A number with no mark means an inactive call. Activity calls are given as the source filed them. Rule as the data show it: active = growth inhibition above about 70%; inactive = the rest.

Legend:
[1] = NCI Yeast Anticancer Drug Screen. Data for the rad50 strain (AID 155);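 also: 0% = growth of vehicle-only cultures of the same strain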; conditions: S. cerevisiae rad50 strain growth inhibition, stronger effect = higher value
Outline: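 Readout: growth inhibition relative to vehicle-treated cultures. Compound exposure was carried out in a genetically defined yeast strain deficient in DNA damage repair.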

[2] = NCI Yeast Anticancer Drug Screen. Data for the mec2-1 strain (AID 157); conditions: S. cerevisiae mec2-1 strain, stronger effect = higher value
Outline: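 Strain: mec2-1 (DNA repair/cell cycle alteration). Compound exposure, then growth measured; inhibition expressed relative to vehicle.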

[3] = NCI Yeast Anticancer Drug Screen. Data for the sgs1 mgt1 strain (AID 161);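 also: 0% = growth of cultures given vehicle only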; conditions: S. cerevisiae sgs1 mgt1 strain, stronger effect = higher value
Outline: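 Mutant yeast exposed to compound; growth scored against vehicle-only wells.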

[4] = NCI Yeast Anticancer Drug Screen. Data for the cln2 rad14 strain (AID 165);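 also: 0% = growth equal to vehicle treated cultures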; conditions: S. cerevisiae cln2 rad14 strain, stronger effect = higher value
Outline: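 Compounds are applied to the cln2 rad14 yeast strain, and growth is then compared with that of vehicle-treated cultures to give inhibition.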

[5] = NCI Yeast Anticancer Drug Screen. Data for the bub3 strain (AID 167); conditions: S. cerevisiae bub3 mutant strain, stronger effect = higher value
Outline: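 Readout: yeast growth inhibition, expressed relative to vehicle-only wells. The test organism is a mutant strain from a panel with lesions in DNA repair or checkpoint genes.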

[6] = NCI Yeast Anticancer Drug Screen. Data for the mlh1 rad18 strain (AID 175); conditions: S. cerevisiae mlh1 rad18 strain growth inhibition, stronger effect = higher value
Outline: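 Read-out is yeast growth inhibition, calculated against vehicle-only controls. The compound was applied to a strain engineered with DNA damage repair alterations.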

[7] = at 5.0 µM (retest, dose inferred, filed as 0.5)
[8] = at 50.0 µM (retest, dose inferred, filed as 5.0)

Row | Structure (SMILES) | growth inhibition [1, 7] | growth inhibition [1, 8] | growth inhibition ([1]; at 50.0 µM) | growth inhibition [2, 7] | growth inhibition [2, 8] | growth inhibition ([2]; at 50.0 µM) | growth inhibition [3, 7] | growth inhibition [3, 8] | growth inhibition ([3]; at 50.0 µM) | growth inhibition [4, 7] | growth inhibition [4, 8] | growth inhibition ([4]; at 50.0 µM) | growth inhibition [5, 7] | growth inhibition [5, 8] | growth inhibition ([5]; at 50.0 µM) | growth inhibition [6, 7] | growth inhibition [6, 8] | growth inhibition ([6]; at 50.0 µM)
1 | CCCCCCCCCCCC(N)c1ccccc1 (configuration not stated) | 99% (active) | 99% (active) | 99.5% (active) | 99% (active) | 99% (active) | 99.5% (active) | 99% (active) | 99% (active) | 99.2% (active) | 99% (active) | 99% (active) | 99.1% (active) | 99% (active) | 99% (active) | 99.2% (active) | 99% (active) | 99% (active) | 99.5% (active)
2 | COc1ccc2c(c1)OC(c1ccccc1O)CC2=O (configuration not stated) | 0% | -17% | 55.9% | -44% | -30% | 24.1% | -10% | 11% | 72.1% (active) | -14% | 12% | 20.7% | -2% | -9% | 55.5% | -70% | -34% | 36.5%
3 | CC12CCC(O)CC1=CCC1C2CCC2(C)C(NC(=O)C(Cc3ccc(O)cc3)NC(=O)OCc3ccccc3)CCC12 (configuration not stated) | 24% | 94% (active) | -7.7% | 21% | 97% (active) | 2.95% | 22% | 96% (active) | -2.85% | 21% | 94% (active) | 38.6% | -4% | 93% (active) | -5.4% | 41% | 96% (active) | -8.2%
4 | Cc1ccc(N=Nc2c(-c3ccccc3)nn(C(=S)S)c2-c2ccccc2)cc1 | 8% | 48% | 49.7% | 9% | 37% | 38.5% | 12% | 72% (active) | 55.8% | 5% | 39% | 16.2% | 36% | 84% (active) | 85.2% (active) | 7% | 34% | 61.8%
5 | O=S(=O)(Nc1ccccc1-c1ccc(Cl)cc1)c1ccccc1 | -6% | 14% | 98.9% (active) | -8% | 8% | 52.9% | -7% | -56% | 97.5% (active) | -12% | 95% (active) | 98% (active) | 2% | 91% (active) | 54.9% | -8% | 57% | 73.7% (active)
6 | FC(F)(F)c1cccc(Nc2ccc3cnc4ccccc4c3c2)c1 | 6% | 92% (active) | 94.7% (active) | -19% | 97% (active) | 95.2% (active) | -1% | 97% (active) | 96.6% (active) | -5% | 95% (active) | 92.5% (active) | -2% | 95% (active) | 95.2% (active) | 17% | 95% (active) | 93.3% (active)
7 | CC1CCCC(C(c2c[nH]c3ccccc23)c2c[nH]c3ccccc23)C1=O (configuration not stated) | 1% | 98% (active) | 96.8% (active) | 1% | 98% (active) | 58.6% | 3% | 97% (active) | 79.7% (active) | 0% | 98% (active) | 76.3% (active) | -11% | 96% (active) | 46% | -5% | 98% (active) | 97.2% (active)
8 | Cc1ccc(NC(=O)CCCC(=O)C(C#N)c2ccccc2C)cc1C (configuration not stated) | -5% | 7% | -17.3% | -2% | 3% | 11.4% | -5% | -19% | 10.6% | -8% | -5% | -19.1% | -1% | 2% | 5.75% | 1% | -4% | 12.1%
9 | CCOC(=O)Sc1nc2ccccc2[nH]1 | 4% | 6% | 53.2% | 2% | 3% | 25.2% | 4% | 0% | 62.1% | 3% | 1% | 13.7% | 2% | 2% | 7.45% | 0% | 7% | 29.4%
